TDP1 cell CPT – DT40-hTDP1 cell growth loss with CPT | chicken DT40 Tdp1-/-;hTDP1 cells + 20 nM CPT, ATP luminescence, 48 h | Potency, µM (series often up to 46.2 µM), most hits filed as inhibitors | actives 12% (n = 420,000) | AID 686979; also: nearly all actives have a fitted effect of over 55% in size
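Cell growth measured by CellTiter-Glo luminescence after a minimum 48 h, 37 C compound exposure with 20 nM CPT in Tdp1-knockout DT40 cells stably expressing hTDP1, seeded 400/well; qHTS titration format.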
DT40 TDP1 no CPT – qHTS for Inhibitors of human tyrosyl-DNA phosphodiesterase 1 (TDP1): qHTS in cells in absence of CPT; DT40 Tdp1-/- hTDP1 cells, no CPT, ATP luminescence, 48 h; Potency, µM (doses to about 46.2 µM), most hits filed as inhibitors; actives 15% (n = 420,000); AID 686978, 2013; also: nearly all actives have a fitted effect of over 55% in size
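Camptothecin absent (DMSO only). Human TDP1-complemented DT40 knockout cells, 400 cells/well, 37 °C for minimum 48 hr; ATP measured via CellTiter-Glo, 30 min dark incubation, luminescence.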
IL1B secr inh – inhibitors of inflammasome signaling (IL-1 beta secretion); THP-1 LPS/ATP IL-1B secretion, AlphaLISA, 16 h; active compounds read low; activity change, % at 57.5 µM; actives 4.7% (n = 360,000); in the data active = activity change below about -50%; inconclusive = mostly about -30% to -49%
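Secreted IL-1B measured by AlphaLISA bead assay after 16 h compound exposure of THP-1 cells; compounds (final up to 57.5 uM) added 1 h before LPS (250 ng/mL) and ATP (1.25 mM) stimulation; lower signal means less secretion.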
CtBP-E1A blk – CtBP/E1A binding inhibition | AlphaScreen GST-E1A/His-CtBP binding, 1536-well; active compounds read low | activity change, % (no concentration beside the values) | actives 0.49% (n = 340,000) | AID 651724; in the data active = activity change below about -65%; inconclusive = mostly about -30% to -63%
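Protein mix (5X: 125 nM each GST-E1A, His-CtBP) was incubated with pinned compound 2 h at 37 deg C in dark, in 50 mM Tris pH 8.0 buffer with 300 mM NaCl. Glutathione donor and nickel acceptor beads followed; AlphaScreen signal read after 1 h.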
Six1-Eya2 inh – Six1/Eya2 interaction inhibition | Q15475+O00167 | AlphaScreen GST-Six1/His-Eya2 binding, biochemical; active compounds read low | activity change, % (no concentration beside the values) | actives 0.56% (n = 360,000); in the data active = activity change below about -65%; inconclusive = mostly about -30% to -63%
Target sequence (O00167 whole entry, looked up): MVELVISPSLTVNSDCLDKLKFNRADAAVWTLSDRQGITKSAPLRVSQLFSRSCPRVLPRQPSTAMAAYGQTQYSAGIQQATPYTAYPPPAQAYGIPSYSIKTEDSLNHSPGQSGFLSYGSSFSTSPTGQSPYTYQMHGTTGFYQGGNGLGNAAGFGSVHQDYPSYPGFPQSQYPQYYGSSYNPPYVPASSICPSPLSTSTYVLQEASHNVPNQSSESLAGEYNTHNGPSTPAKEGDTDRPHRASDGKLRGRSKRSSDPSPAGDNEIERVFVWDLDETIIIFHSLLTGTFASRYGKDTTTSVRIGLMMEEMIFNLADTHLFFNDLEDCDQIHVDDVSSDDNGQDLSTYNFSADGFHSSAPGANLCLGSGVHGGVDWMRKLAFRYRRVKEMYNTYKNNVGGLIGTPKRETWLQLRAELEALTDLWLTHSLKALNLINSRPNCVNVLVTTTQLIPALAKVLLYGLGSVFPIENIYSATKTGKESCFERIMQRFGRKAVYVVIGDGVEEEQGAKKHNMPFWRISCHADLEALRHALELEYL
Target sequence (Q15475 whole entry, looked up): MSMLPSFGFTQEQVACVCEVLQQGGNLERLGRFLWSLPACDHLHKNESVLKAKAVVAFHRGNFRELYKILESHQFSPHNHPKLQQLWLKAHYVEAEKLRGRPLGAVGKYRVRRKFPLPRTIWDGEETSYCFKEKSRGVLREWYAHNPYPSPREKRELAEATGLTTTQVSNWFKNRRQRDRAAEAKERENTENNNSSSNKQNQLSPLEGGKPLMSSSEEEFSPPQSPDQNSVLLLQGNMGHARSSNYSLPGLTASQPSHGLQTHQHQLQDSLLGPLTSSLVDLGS
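Compounds are tested against tagged Six1 and Eya2 proteins bridged by glutathione donor and nickel acceptor beads; after a one-hour incubation at 37 °C without light, AlphaScreen emission is recorded.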
TDP1 inh – inhibitors of human tyrosyl-DNA phosphodiesterase TDP1. Q9NUW8. recombinant TDP1, AlphaScreen DNA substrate cleavage. Potency, µM (highest dose often 130 µM), most hits filed as inhibitors. actives 0.28% (n = 350,000). AID 485290; also: nearly all actives have a fitted effect of over 40% in size
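E. coli-derived human Tdp1, 1 nM final. Cpd preinc 15 min RT; substrate 15 nM final, 5 min RT; AS bead mix 10 ug/ml final, 10 min RT. Signal loss = tyrosine-FITC cleavage. No-enzyme wells = max signal.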
Large screens that a line does not name were inactive; ! = a repeat was not active. Only some compounds are listed: those with a hit (about 18% of all), similar ones and a draw of the others. Unless noted, calls follow the shape of the dose curve; as a rule, active = well fitted curve in the direction sought with a large enough effect; inconclusive = small, poorly fitted or top-dose-only effect, or another doubt; inactive = no such curve, though single readings can be large; an effect the other way counts as inactive or inconclusive.

CCOc1ccc(N(CC(=O)N/N=C/c2ccccn2)S(=O)(=O)c2ccc(Cl)cc2)cc1	TDP1 cell CPT inconclusive, DT40 TDP1 no CPT 21µM
Cc1cccc(NC(=O)c2nc[nH]c2C(=O)NCCN(CCNC(=O)c2[nH]cnc2C(=O)Nc2cccc(C)c2)CCNC(=O)c2[nH]cnc2C(=O)Nc2cccc(C)c2)c1	TDP1 cell CPT 6.5µM, DT40 TDP1 no CPT 5.8µM
Cn1cc(CCCC(=O)NCc2ccc(F)cc2)c2ccccc21	TDP1 cell CPT inconclusive, DT40 TDP1 no CPT 21µM!
O=C(N/N=C/c1cc(Br)c(O)c(Br)c1O)c1cccnc1	TDP1 cell CPT 20.6µM, DT40 TDP1 no CPT inconclusive, Six1-Eya2 inh -91.2 (no result: CtBP-E1A blk, TDP1 inh)
O=C(NCc1cccnc1)c1cc(C2CCCCN2S(=O)(=O)c2cccc3cccnc23)on1 (configuration not stated)	TDP1 cell CPT 12µM, DT40 TDP1 no CPT inconclusive (no result: TDP1 inh)
COc1cccc(C(C)(O)c2nc(-c3cccc(C#N)c3)cs2)c1 (configuration not stated)	TDP1 cell CPT 18µM, DT40 TDP1 no CPT 13µM (no result: TDP1 inh)
CCCCN1C(=O)C(O)=C(C(C)=O)C1c1ccc(OC)cc1OC (configuration not stated)	none
S=C1NC[C@H](Cc2cccc3ccccc23)N1CC1CCCCC1	TDP1 cell CPT inconclusive, DT40 TDP1 no CPT 23.1µM
O=C(CSCc1ccccc1)N1CCN(S(=O)(=O)c2cccc(F)c2)CC1	none
Cc1ccc(S(=O)(=O)c2nc(S(C)(=O)=O)sc2N2CC(C)OC(C)C2)cc1 (configuration not stated)	TDP1 cell CPT inconclusive, DT40 TDP1 no CPT inconclusive, IL1B secr inh inconclusive
COc1ccc(-c2[nH]ncc2C(=O)NCc2ccccc2C)cc1	none (no result: IL1B secr inh, CtBP-E1A blk, Six1-Eya2 inh)
CCCC(=O)Nc1cc(-c2cn3cccnc3n2)ccc1OC	none
O=C(Nc1nc2ccccc2s1)c1ccc2sc([C@H]3C[C@H](O)[C@@H](CO)O3)nc2c1	TDP1 cell CPT 16.4µM, DT40 TDP1 no CPT 16.4µM (no result: TDP1 inh)
CC(=O)C[C@H]1c2cc(C(F)(F)F)ccc2S(=O)(=O)N1c1ccccc1	TDP1 cell CPT inconclusive, IL1B secr inh inconclusive (no result: TDP1 inh)
COc1cc(C=O)ccc1O	none (no result: IL1B secr inh, CtBP-E1A blk, Six1-Eya2 inh)
C/C(=N\NC(=S)NC(C)C)c1cccc([N+](=O)[O-])c1	TDP1 cell CPT 0.92µM, DT40 TDP1 no CPT 0.92µM
COc1ccc(OC)c(NC(=O)COC(=O)c2nc(Cl)ccc2Cl)c1	none
Cc1ccc(C)c(N(C(=O)Cc2cccs2)C(C(=O)NC2CCCC2)c2ccc(C)o2)c1 (configuration not stated)	TDP1 cell CPT 23.1µM, DT40 TDP1 no CPT 13µM
COc1cccc(-c2cc(C(=O)Nc3ccc([N+](=O)[O-])cn3)c3ccccc3n2)c1	TDP1 cell CPT inconclusive, DT40 TDP1 no CPT 12µM
O=C(Nc1ccc(Cl)cc1)C1CC2CCCC(C1)C2=O (configuration not stated)	none
O=C(Cn1ncc(Cl)c(Cl)c1=O)NC1CCCCC1	TDP1 cell CPT 10µM, DT40 TDP1 no CPT 15µM, IL1B secr inh -100
CN(c1cccc(NC(=O)c2ccccc2N(C)S(=O)(=O)c2ccccc2)c1)S(C)(=O)=O	TDP1 cell CPT inconclusive, DT40 TDP1 no CPT inconclusive

Bioassay records: PubChem, National Center for Advancing Translational Sciences (NCATS)
